The results in this text go back to PubChem BioAssay (NCI).

A short description of assay [1]: NCI Yeast Anticancer Drug Screen. Data for the rad50 strain (AID 155).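 Further: 0% = growth of vehicle-only cultures of the same strain.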 The conditions noted are these: S. cerevisiae rad50 strain growth inhibition; at 50.0 µM; hits give high values. Summed up: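 Growth of the mutant yeast was measured after compound exposure and referenced to vehicle-treated cultures.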
Assay [2] is described as follows: NCI Yeast Anticancer Drug Screen. Data for the mec2-1 strain (AID 157). The conditions noted are these: S. cerevisiae mec2-1 strain, at 50.0 µM, hits give high values. Summed up:
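mec2-1 yeast strain, carrying an alteration in DNA damage repair or cell cycle control, was exposed to compounds; growth inhibition was measured relative to vehicle-treated controls.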

Assay [3] in a line: NCI Yeast Anticancer Drug Screen. Data for the sgs1 mgt1 strain (AID 161).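 Further: 0% = growth of cultures given vehicle only.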 The conditions noted are these: S. cerevisiae sgs1 mgt1 strain, at 50.0 µM, hits give high values. Summed up: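 Compounds are added to genetically altered yeast, and growth is compared with cultures given vehicle alone to give percent inhibition.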
A short description of assay [4]: NCI Yeast Anticancer Drug Screen. Data for the cln2 rad14 strain (AID 165).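 Further: 0% = growth equal to vehicle treated cultures.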 The conditions noted are these: S. cerevisiae cln2 rad14 strain, at 50.0 µM, hits give high values. Summed up: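 Yeast carrying cln2 and rad14 alterations (cell cycle control and DNA damage repair) were exposed to compounds. Growth inhibition was measured against vehicle-treated controls.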

Assay [5] can be described thus: NCI Yeast Anticancer Drug Screen. Data for the bub3 strain (AID 167). The conditions noted are these: S. cerevisiae bub3 mutant strain, at 50.0 µM, hits give high values. Summed up: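 Whole-cell yeast assay. The mutant strain was incubated with compounds, and growth inhibition was determined by comparison with vehicle-treated cells.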
A short description of assay [6]: NCI Yeast Anticancer Drug Screen. Data for the mlh1 rad18 strain (AID 175). The conditions noted are these: S. cerevisiae mlh1 rad18 strain growth inhibition; at 50.0 µM; hits give high values. Summed up:
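Growth inhibition of the yeast strain was measured after compound exposure and expressed relative to vehicle-treated controls. The strain carries defined defects in DNA damage repair.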

This is part of a sample that, as a whole, favours compounds with a hit. Of some 79,000 tested, about 15% had one in any assay. Values without a mark were called inactive. Active and inactive are the calls of the source. No stated cut-off is given here; in the data, active means growth inhibition above about 70%; inactive means the rest.

As for `Oc1ccccc1-c1n[nH]c(=S)n1/N=C/c1ccc(-c2ccc(Br)cc2)o1`, the growth inhibition in assay [1] was -30.5%; in assay [2], -19.2%; in assay [3] it was -29.2%; in assay [4], -4.35%; in assay [5], -20.1%; in assay [6], -42.9%.

Take `CCOC(=O)/C(C#N)=C/c1ccc(C)o1`: the growth inhibition in assay [1] was 19.1%; in assay [2] it was 3.1%; in assay [3], 27.4%; in assay [4] it was 33%; in assay [5] it was 31.1%; in assay [6] it was 35%.

Take `O=C(O)C1CC1(C(=O)O)C(=O)O` (stereo not drawn): the growth inhibition was 9.75% in assay [1]; 4.05% in assay [2]; -6.95% in assay [3]; 3.45% in assay [4]; -0.05% in assay [5]; -1.1% in assay [6].

With `CC1=NOC(=O)/C1=C/c1ccc(C)cc1`, the growth inhibition was 33.6% in assay [1]; 20.8% in assay [2]; 23.4% in assay [3]; 2.55% in assay [4]; 13.7% in assay [5]; 8.05% in assay [6].

Turning to `COC1=CC(=O)[C@H]2[C@H](C)C(c3ccccc3)[C@@]2(C)C1=O` (stereo partly drawn), the growth inhibition was -21.5% in assay [1]; -1.5% in assay [2]; -16.6% in assay [3]; 2.1% in assay [4]; -0.05% in assay [5]; -20.2% in assay [6].

Turning to `CCOC(=O)c1sc(SC)nc1NC(=O)c1ccc(OC)cc1`, the growth inhibition in assay [1] was 24.6%; in assay [2] it was 21.7%; in assay [3], -31.6%; in assay [4] it was 17.2%; in assay [5] it was 2.1%; in assay [6], 19.1%.

With `C/C(=N/Nc1ccc([N+](=O)[O-])cc1[N+](=O)[O-])C(C)(C)C`, the growth inhibition in assay [1] is -3.05%; in assay [2], -13.2%; in assay [3], 0.35%; in assay [4], 3.15%; in assay [5] it was -8.75%; in assay [6], -13.2%.

`O=[N+]([O-])c1ccc2[nH]c(=S)n(/C=C(/c3ccccc3)S(=O)Cc3ccccc3)c2c1` (stereo not drawn): the growth inhibition in assay [1] is -2.45%; in assay [2] it was -22.6%; in assay [3] it was -18.7%; in assay [4] it was -3.15%; in assay [5] it was -12%; in assay [6], -5.15%.

`O=C(CCl)Oc1cccc2cccnc12`: the growth inhibition in assay [1] was -8.75%; in assay [2] it was 9%; in assay [3], -1.35%; in assay [4], -12.2%; in assay [5] it was -2.45%; in assay [6] it was -2.75%.

For `Ic1ccc(N=Nc2ccccc2)cc1`, the growth inhibition in assay [1] was -8%; in assay [2], -11.9%; in assay [3], -5.35%; in assay [4] it was -70.3%; in assay [5] it was 25.3%; in assay [6], -12.5%.

Turning to `CCCCCCCCCCCC[N+](C)(C)Cc1cc(=O)c(O)co1`, the growth inhibition was 71.7% (active) in assay [1]; 43.6% in assay [2]; 74.1% (active) in assay [3]; 78.8% (active) in assay [4]; 65% in assay [5]; 27.2% in assay [6].

`O=C1C=C(N2CCCC2)c2ccccc21`: the growth inhibition in assay [1] is 15.4%; in assay [2], -9.25%; in assay [3], 3.85%; in assay [4] it was -18.9%; in assay [5], -27.6%; in assay [6] it was 12.8%.

With `CC(=O)c1cccc(C)n1`, the growth inhibition in assay [1] is 29.8%; in assay [2], -6.05%; in assay [3], 22.1%; in assay [4], 18.2%; in assay [5], 10.9%; in assay [6] it was 36.7%.

For the molecule `Oc1ccccc1-c1nnc2n1N=C(c1ccc(-c3ccccc3)cc1)CS2`, the growth inhibition in assay [1] is 32.5%; in assay [2], -12.3%; in assay [3] it was 23.4%; in assay [4], 20.3%; in assay [5] it was -6.95%; in assay [6] it was 7.55%.

In the case of `CC(C)COC(=O)c1ccc(NC(=O)CN2CC(C)OC(C)C2)cc1` (stereo not drawn), the growth inhibition in assay [1] is 43.8%; in assay [2], -10.4%; in assay [3], 61.9%; in assay [4], 56.5%; in assay [5], 7.95%; in assay [6], 47%.

`COc1cc2c3c(c1OC)-c1cc4c(cc1CC3(C#N)N(C(=O)c1ccccc1)CC2)OCO4` (stereo not drawn): the growth inhibition in assay [1] is 3.5%; in assay [2], 8.05%; in assay [3], -29.2%; in assay [4], -5.35%; in assay [5], 15.1%; in assay [6], 26.1%.

As to `NC(=O)N1CCc2ccccc2C1c1ccccc1` (stereo not drawn), the growth inhibition is -2.95% in assay [1]; -12.7% in assay [2]; -7.55% in assay [3]; -14.4% in assay [4]; 9.25% in assay [5]; -21.4% in assay [6].

Turning to `Nc1nc(-c2ccccc2)c(N=Nc2cccc(Cl)c2)s1`, the growth inhibition in assay [1] was -10.7%; in assay [2] it was -4%; in assay [3] it was -11.4%; in assay [4] it was -48%; in assay [5] it was -2%; in assay [6], -10.8%.

As to `CC(=O)c1c(P(=O)(OC(C)C)OC(C)C)nn(-c2ccc([N+](=O)[O-])cc2)c1C`, the growth inhibition was 59.1% in assay [1]; 20.1% in assay [2]; 22.1% in assay [3]; -0.95% in assay [4]; 14.2% in assay [5]; 32.2% in assay [6].

In the case of `S=C(S)N(Cc1ccccc1)Cc1ccccc1`, the growth inhibition is 33.4% in assay [1]; -3% in assay [2]; 27.2% in assay [3]; -0.7% in assay [4]; 6.6% in assay [5]; 36.5% in assay [6].

For the molecule `CCCCCCCCCCCC(=O)NC(=S)Nc1ccc(C)c(C)c1`, the growth inhibition in assay [1] is 8.65%; in assay [2], 58.2%; in assay [3], 54.6%; in assay [4], -13.6%; in assay [5], 57.5%; in assay [6], 36.9%.

Turning to `O=C(N/N=C/c1cccnc1)C(O)C(O)C(O)C(O)CO` (stereo not drawn), the growth inhibition is -4.15% in assay [1]; 8.9% in assay [2]; 6.75% in assay [3]; 7.6% in assay [4]; -12.6% in assay [5]; 11.9% in assay [6].

As to `c1cc(CCc2ccncc2)ccn1`, the growth inhibition in assay [1] is 21.9%; in assay [2], -16.1%; in assay [3], 2.5%; in assay [4], 3.6%; in assay [5], 1.3%; in assay [6] it was 22.4%.

Regarding `N=c1oc2ccc([N+](=O)[O-])cc2cc1C(=O)NCc1ccccc1`, the growth inhibition is 11.3% in assay [1]; -0.9% in assay [2]; -13.9% in assay [3]; 3.95% in assay [4]; -35.5% in assay [5]; -71.8% in assay [6].

With `O=C1OC2=C(CCCCC2)C(N2CCCCC2)C12SCCCS2` (stereo not drawn), the growth inhibition in assay [1] is -7.9%; in assay [2], -6.2%; in assay [3], -5.2%; in assay [4], -17.3%; in assay [5], -3.25%; in assay [6] it was -14.9%.

Take `NCc1ccccc1F`: the growth inhibition in assay [1] was -10.2%; in assay [2], -23.9%; in assay [3], 12.3%; in assay [4], 13.7%; in assay [5], -6.75%; in assay [6], 4.15%.

As for `c1ccc(-c2nc3c(N4CCOCC4)ncnc3o2)cc1`, the growth inhibition in assay [1] was -3.25%; in assay [2], -4.65%; in assay [3], 7.95%; in assay [4], -2.55%; in assay [5], -4.8%; in assay [6], 2.75%.

Take `O=C(c1ccccc1)C(CBr)C(Br)c1ccccc1` (stereo not drawn): the growth inhibition in assay [1] is -17.4%; in assay [2], 24.7%; in assay [3], 10.1%; in assay [4], -24.8%; in assay [5], 16.9%; in assay [6], 1.75%.

As for `CCOc1ccccc1C(=O)N(CC)CC`, the growth inhibition in assay [1] was -8.55%; in assay [2] it was -3.2%; in assay [3] it was -4.6%; in assay [4], -5.85%; in assay [5] it was -9.8%; in assay [6] it was -5.65%.

In the case of `NNC(=S)N/N=C(/C(=O)Nc1cc(Cl)ccc1Cl)C1C(=O)Nc2ccccc2S1=O` (stereo not drawn), the growth inhibition in assay [1] was -21.8%; in assay [2], -32.6%; in assay [3] it was -5.1%; in assay [4], -28.6%; in assay [5], -6.6%; in assay [6], -0.35%.

As for `NC(=O)CS(=O)Cc1cccc(Br)c1` (stereo not drawn), the growth inhibition in assay [1] is -13.9%; in assay [2], -11.2%; in assay [3], -17.6%; in assay [4], 7.35%; in assay [5], -1.5%; in assay [6] it was 6.5%.

With `O=C1C(=C(C(F)(F)Cl)C(F)(F)Cl)C2CCC1C2` (stereo not drawn), the growth inhibition in assay [1] is 12%; in assay [2], -3.35%; in assay [3], 14.3%; in assay [4], 14.6%; in assay [5], 21.2%; in assay [6], 7.7%.

Take `O=c1c2cccnc2cc(-c2ccccc2)n1CCO`: the growth inhibition in assay [1] is -27.5%; in assay [2] it was -12.3%; in assay [3], -16.2%; in assay [4], 4.55%; in assay [5], 3.3%; in assay [6], -4.15%.

Regarding `Nc1cccc(C(O)c2ccccc2)c1` (stereo not drawn), the growth inhibition is 11.2% in assay [1]; -1.15% in assay [2]; 0.1% in assay [3]; 6.25% in assay [4]; 7.3% in assay [5]; 13.1% in assay [6].

On to `CN1C(=O)CCSC1=S`, for which the growth inhibition in assay [1] is 3.55%; in assay [2], -12.1%; in assay [3], -4.7%; in assay [4], -18.6%; in assay [5], 14.4%; in assay [6] it was -2.05%.

`O=S(=O)(N=S(c1ccccc1)c1ccccc1)c1ccccc1`: the growth inhibition is -67% in assay [1]; -66.2% in assay [2]; -63.1% in assay [3]; -20.9% in assay [4]; -59.6% in assay [5]; -51.2% in assay [6].

For `CCOC(=O)C(C(=O)OCC)n1c(=O)c2c(ncn2C)n(C)c1=O`, the growth inhibition in assay [1] is 13.2%; in assay [2] it was -0.55%; in assay [3] it was -16.8%; in assay [4], 16.1%; in assay [5], 13%; in assay [6], 10.3%.

Regarding `CN(CC(O)CN1CCCc2ccccc21)C1CCCCC1` (stereo not drawn), the growth inhibition in assay [1] was -5.8%; in assay [2], 0.25%; in assay [3], 17.9%; in assay [4] it was -16%; in assay [5], 46%; in assay [6] it was 19.2%.
